CHT PAM – allosteric activators of human choline transporter CHT; Q9GZV3; CHT-expressing cells, membrane potential dye, choline EC20; hits give high values; LV-AA mutant CHT in HEK293 cells; B-score at 10 µM; actives 0.49% (n = 310,000);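 active means initial fluorescence not abnormally high and integrated response B-score, plate-corrected, over 3 SD above library mean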
Target sequence (Q9GZV3 whole entry, looked up): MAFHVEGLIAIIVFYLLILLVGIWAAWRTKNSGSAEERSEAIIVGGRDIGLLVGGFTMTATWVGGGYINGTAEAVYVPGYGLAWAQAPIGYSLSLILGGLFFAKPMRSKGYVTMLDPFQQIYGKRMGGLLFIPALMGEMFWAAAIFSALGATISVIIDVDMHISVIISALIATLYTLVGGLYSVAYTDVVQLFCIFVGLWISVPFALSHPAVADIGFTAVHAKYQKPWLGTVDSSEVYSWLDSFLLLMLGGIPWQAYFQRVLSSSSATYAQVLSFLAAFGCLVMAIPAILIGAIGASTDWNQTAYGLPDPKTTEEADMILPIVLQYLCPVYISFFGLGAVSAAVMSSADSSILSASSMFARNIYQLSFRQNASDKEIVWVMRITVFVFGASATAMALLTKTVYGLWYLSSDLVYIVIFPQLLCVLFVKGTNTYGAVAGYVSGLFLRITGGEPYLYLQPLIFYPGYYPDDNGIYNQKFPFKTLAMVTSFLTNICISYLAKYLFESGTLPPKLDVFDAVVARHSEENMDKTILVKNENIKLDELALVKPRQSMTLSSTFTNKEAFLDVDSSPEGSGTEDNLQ
EP2 mod – EP2 receptor (human) modulation; P43116; actives 0.83% (n = 260,000); induction, % at 25 µM; EP2-expressing cells, cAMP HTRF FRET, PGE2 co-stimulation; AID 940;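 active means compounds whose cAMP rise, as percent of the full-agonist control response, exceeds 60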;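 further: rat C6 glioma line stably carrying human EP2 under a CMV promoter; the protocol text gives 20 µM as final concentration; 100% = response of wells given 1 µM PGE2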
EP2 antag – inhibitors of human EP2 prostaglandin E2 receptor | P43116 | C6 glioma cells expressing human EP2, cAMP TR-FRET; cells stimulated with saturating PGE2 | inhibition, % at 25 µM | actives 0.52% (n = 260,000) | AID 1422;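 active means percent inhibition above 40 after rounding to a whole number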;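 further: rat C6 glioma host cells with rolipram phosphodiesterase inhibitor present; the protocol text gives 20 µM as final concentration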
CHT block – inhibits the human high affinity choline transporter; Q9GZV3; CHT-expressing cells, membrane potential dye, choline response; hits give low values; B-score at 10 µM; actives 0.86% (n = 310,000); AID 488975;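 active means B-score over 3 SD under the library average, and starting fluorescence ratio not unusually high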;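 further: choline stimulus applied at its EC90 after an EC20 pre-addition; B-score computed on integrated fluorescence ratio after choline addition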
EP2 cAMP induct – human EP2 receptor cAMP induction, negative in counter-screens; C6 glioma EP2 cells, cAMP HTRF induction; plus low (about EC15) PGE2 agonist; shares compounds with EP2 mod; actives 47% (n = 1,300); calls only at 20 µM (by protocol);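 active means cAMP induction above 50% in the main assay while under 30% in all four parallel counter assays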;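 further: rat C6 glioma cells stably expressing human EP2 receptor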
CHT block conf – human CHT inhibition, confirmatory screen. CHT-expressing cells, choline membrane potential dye; LV-to-AA substituted CHT, HEK293 cells. actives 70% (n = 2,400). CHT activity remaining % of control (hits give low values), % at 10 µM. shares compounds with CHT block;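 active means choline transporter activity left, mean of duplicates at 10 µM, below buffer-only control mean minus 3 SD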;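 further: depolarization triggered by choline at its EC90 following an EC20 pre-addition; 0% = hemicholinium-3 full block and 100% = buffer-only control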
HEK293 MPD ctr – CHT inhibitor counter-screen hit in parental HEK293 cells | shares compounds with CHT block | membrane potential ratio readout (active if shifted either direction beyond buffer ±3SD; no single direction) at 10 µM | membrane potential dye, choline response; active = decrease or increase beyond buffer ±3SD | actives 4% (n = 2,400) | AID 493222;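 further: parental cells lack the transporter so any hit is non-specific; ratio is peak minus trough fluorescence over baseline after EC90 choline challenge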
The depositor's hits bear a star; i = inactive; nt = no result shown; + = active, no number; ! = not confirmed by another sample. Rows were chosen to be rich in hits. Some 2.1% of all compounds tested hit in one or more screens of this group.

SMILES | CHT PAM | EP2 mod | EP2 antag | CHT block | EP2 cAMP induct | others
Cn1ccnc1C1(O)CC2CCC(C1)N2CC(C)(C)CN1CCOCC1 (stereo unspecified) | nt | -9 | 2 | nt | nt
O=C(CNC1CCCCC1)N1CCC2(CC1)OCCO2 | i | 73*! | 7 | i | i
COc1c(/C=C2/C(=O)NC(=O)N(C)C2=O)c(CCN(C)C(=O)c2ccccc2)cc2c1OCO2 | i | nt | nt | -6.5* | nt | CHT block conf=57%*;HEK293 MPD ctr=i
Cc1ccc(NP(=O)(Oc2ccccc2F)Oc2ccccc2F)cc1 | i | 44 | 7 | i | nt
Cc1nonc1CC(=O)N(CCN(C)C)Cc1ccccc1F | nt | -12 | 10 | nt | nt
CCCn1nc(CC(=O)N(C)CCN2CCCCC2)c2ccccc2c1=O | nt | -8 | 6 | nt | nt
CC(C)c1nccn1Cc1ccc(Cl)cc1Cl | nt | 106* | -2 | nt | i
CCOP(=S)(OCC)Oc1nc(Cl)c(Cl)cc1Cl | nt | 68* | 7 | nt | +
Cc1nc2ccccc2c(=O)n1-c1cc([N+](=O)[O-])cc([N+](=O)[O-])c1 | i | nt | nt | i | nt
C(#CCN1CCOCC1)COCC#Cc1ccccc1 | i | -8 | 2 | i | nt
CC(C)CCNC(=O)c1c(N)n(CC2CCCO2)c2nc3ccccc3nc12 (stereo unspecified) | i | 69* | 4 | i | +
O=C(NC1CN2CCC1CC2)c1ccc(-c2ccc([N+](=O)[O-])cc2)o1 (stereo unspecified) | i | -8 | 5 | i | nt
CCC(C)N1C(=O)/C(=C/c2ccc3c(c2)CCN3CCCCl)C(=O)NC1=S (stereo unspecified) | i | 1 | 8 | -5.9* | nt | CHT block conf=i;HEK293 MPD ctr=i
Cc1ccc(-c2nn(Cc3ccccc3)cc2C(=O)O)cc1 | i | 0 | 2 | i | nt
Oc1ccccc1C1NCc2ccccc2-n2cccc21 (stereo unspecified) | i | nt | nt | i | nt
CC[C@]12C=CCN3CC[C@@]4(c5ccc(OC)cc5N(C)C4[C@@](O)(C(=O)OC)[C@@H]1OC(C)=O)[C@@H]32 (stereo partly specified) | nt | 17 | 14 | nt | nt
C[C@H](N)[C@H](O)c1ccc(O)c(O)c1 | nt | 74* | 8 | nt | i
Clc1ccccc1C1NCc2ccccc2-n2cccc21 (stereo unspecified) | i | 68* | 7 | i | +
Cc1cccc(CCNCc2cc3cccc(C)c3[nH]c2=O)c1 | i | nt | nt | -12* | nt | CHT block conf=8.5%*;HEK293 MPD ctr=i
C=CCc1cc(C=C2C(=O)N(C)C(=O)N(C)C2=O)cc(OCC)c1OCc1ccccc1 | i | 88* | 5 | i | i
COP(=O)(OC)/C(C=O)=N/Nc1ccc([N+](=O)[O-])cc1 | i | 10 | 6 | i | nt
COc1cc(OC)c(OC)cc1CNCCc1ccc(OC)c(OC)c1 | i | 67* | 8 | i | i
Cc1ccc(OCCSC2=NN2c2cc(C)nc(N)n2)cc1 | i | -7 | 6 | -11* | nt | CHT block conf=23%*;HEK293 MPD ctr=i
COC[C@H]1OC(=O)c2coc3c2[C@@]1(C)C1=C(C3=O)C2CCC(=O)[C@@]2(C)C[C@H]1OC(C)=O (stereo partly specified) | nt | 50 | 15 | nt | i
C=Cn1cc(CN2C3CCC2CC(O)(c2ccc(OC)cc2)C3)c(C)n1 (stereo unspecified) | nt | -17 | 6 | nt | nt
SMILES | CHT PAM | EP2 mod | EP2 antag | CHT block | EP2 cAMP induct | others
NC(=NCCC[C@H](N)C(=O)O)N[N+](=O)[O-] | nt | 86*! | 12 | nt | i
CCCCCCCCCc1ccc(O)cc1 | nt | 55 | 9 | nt | i
O=C(NC(Cc1ccccc1)C(=O)N1CCC2(CC1)OCCO2)C1CCCCC1 (stereo unspecified) | i | 6 | 3 | i | nt
Cc1ccc(C)c(-c2nc(C)sc2CC(=O)N2CCCCC2CN2CCCC2)c1 (stereo unspecified) | nt | -22 | 9 | nt | nt
COc1cccc(C2(O)CCN(CCNC(=O)c3cc(F)cc(F)c3)CC2)c1 | nt | -16 | 12 | nt | nt
CCOc1nc(NCc2ccco2)nc(N2CC3CC(C2)c2cccc(=O)n2C3)n1 (stereo unspecified) | nt | -37 | 4 | nt | nt

Screens (PubChem BioAssay)
